Assay outcomes as filed in PubChem BioAssay.
TDP1 cell noCPT – qHTS for Inhibitors of human tyrosyl-DNA phosphodiesterase 1 (TDP1): qHTS in cells in absence of CPT. DT40 Tdp1-/- hTDP1 cells, no CPT, ATP luminescence, 48 h. Potency, µM (titrated, usually from 46.2 µM), inactives show top-dose activity change, negative = growth inhibition, actives largely listed as inhibitors. 420,000 tested, 15% active; also: potency is read from the fitted curve at half-maximal effect; % is scaled to controls: 0 for no effect and ±100 for the full control effect; nearly all actives have a fitted effect of over 55% in size
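Seeded 400 DT40-hTDP1 cells/well (vehicle DMSO, no 20 nM CPT); pinned compounds; ≥48 hr at 37 °C; CellTiter-Glo luminescence as viability measure.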
Chronic BCR inh – inhibitors of chronic active B-cell receptor signaling | Potency, µM (highest dose often 46.1 µM), for inactives: at the highest dose activity change, negative = inhibition, actives largely listed as inhibitors | ABC-DLBCL IkBa-CBG/CBR reporter, luminescence ratio, 4 h | 340,000 tested, 0.05% active; active = well fitted inhibition curve with a large enough effect in the signal ratio, with a control signal flat, not every such curve was filed as active; inconclusive = small, poorly fitted or top-dose-only effect, or effect the other way, or a change in a side signal; the % refers to the signal ratio;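 also: potency is read from the fitted curve at half-maximal effect; plate controls were basal doxycycline-induced cells for no effect and cells given 10 µM MG132 for full effect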
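Cell line TMD8 (human ABC DLBCL), stably expressing tet-inducible CBG68-IkBa fusion and CBR; IMDM/0.5% FBS; cpd up to 46 uM; dox induction, 4 h, 37C/5% CO2; dual luminescence; green/red ratio; MG132 control.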
MCF10A rereplic – induces DNA re-replication in MCF 10a normal breast cells. MCF 10A DNA re-replication, Hoechst nuclear intensity, 48 h. Potency, µM (titrated, usually from 46.1 µM), for the others: at the top dose activity, positive = re-replication, hits mostly activators. 350,000 tested, 2.9% active; also: potency is read from the fitted curve at half-maximal effect; % of control where 0% means no effect; nearly all actives have a fitted effect of over 50% in size
SW480 rerep – inducers of DNA re-replication in SW480 colon cancer cells; Potency, µM (series often up to 46.1 µM), without a hit: at the top dose re-replication activation, usual class: activators; 340,000 tested, 1.8% active; SW480 DNA re-replication, Hoechst DNA content imaging, 48 h; also: potency is read from the fitted curve at half-maximal effect; % of control where 0% means no effect; nearly all actives have a fitted effect of over 55% in size
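Treated cells incubate 48 hr (37 C, 5% CO2), are stained 40 min with Hoechst, and nuclear fluorescence is enumerated; a rise in nuclei with high DNA signal marks re-replication.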
IL1B secr inh – inhibitors of inflammasome signaling (IL-1 beta secretion); THP-1 LPS/ATP IL-1B secretion, AlphaLISA, 16 h; hits give low values; activity change, % at 57.5 µM; 360,000 tested, 4.7% active; in the data active = activity change below about -50%; inconclusive = mostly about -30% to -49%; also: % is scaled to controls: 0 for no effect and ±100 for the full control effect
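THP-1 cells pretreated 1 hr with compounds (up to 57.5 uM final), then stimulated with LPS (250 ng/mL final) plus ATP (1.25 mM final); secreted IL-1B measured by AlphaLISA after 16 hr, decreased signal indicating inhibition.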
TDP1 cell CPT – DT40-hTDP1 cell growth loss with CPT; Potency, µM (series often up to 46.2 µM), for the others: at the top dose activity change, negative = growth inhibition, most hits filed as inhibitors; chicken DT40 Tdp1-/-;hTDP1 cells + 20 nM CPT, ATP luminescence, 48 h; 420,000 tested, 12% active; also: potency is read from the fitted curve at half-maximal effect; % is scaled to controls: 0 for no effect and ±100 for the full control effect; nearly all actives have a fitted effect of over 55% in size
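Chicken DT40 Tdp1-/- cells complemented with human TDP1, 400 cells/well, exposed to compounds plus 20 nM camptothecin for at least 48 h at 37 C; viability read as ATP content by CellTiter-Glo luminescence.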
* = called active by the depositor; i = inactive; ? = inconclusive; · = not tested or not shown; [ ] = another dose, or the depositor's remark. Most compounds without a hit are left out; they make up all but 19% or so of the library. Unless noted, calls follow the shape of the dose curve; as a rule, active = well fitted curve in the direction sought with a large enough effect; inconclusive = small, poorly fitted or top-dose-only effect, or another doubt; inactive = no such curve, though single readings can be large; an effect the other way counts as inactive or inconclusive.

SMILES | TDP1 cell noCPT | Chronic BCR inh | MCF10A rereplic | SW480 rerep | IL1B secr inh | TDP1 cell CPT
O=C1Nc2ccccc2C(=O)N2CCC[C@@H]12 | -5%[9.04 µM] | · | · | · | · | -9%[9.04 µM]
CCOC(=O)c1cc(-c2ccccc2)sc1NC(=O)CC(C)C | ? | 15% | ? | 3% | 10 | -16%
CC(Oc1ccccc1F)C(=O)Nc1ccc2ccccc2c1 (centres undefined) | -17% | ? | ? | 1% | 15 | -12%
COc1cccc(CC2(CO)CCCN(Cc3ccc(OC)c(C)c3OC)C2)c1 (centres undefined) | 16µM* | -7% | ? | 3% | 0 | 18µM*
O=C1c2sc3nc4n(c(=O)c3c2CCC1Br)CCCCC4 (centres undefined) | 2.9µM* | 20% | 2% | ? | -93* | 3.3µM*
COc1cc(N)c(Cl)cc1C(=O)OCC(=O)N1CCCCCC1 | 9% | 3% | -1% | -37% | -1 | 1%
CC(C)c1ccc(NC(=O)Nc2cnccn2)cc1 | 7.3µM* | ? | 4.1µM* | ? | 14 | 12µM*
O=C(c1ccco1)N1N=C(c2ccc(Br)cc2)CC1c1ccco1 (centres undefined) | 5.2µM* | ? | 1% | -45% | -67* | 8.2µM*
CCOC(=O)c1c(NC(=O)Cc2cccs2)sc(C(=O)N2CCCCC2)c1C | 9.2µM* | 4% | ? | 1% | -9 | ?
CCN(CC)CCNC(=O)c1ccc(NC(=O)C2CCN(c3ncnc4sc(C)c(C)c34)CC2)cc1 | 23µM* | 2% | ? | 21µM* | -8 | 18µM*
NC(=O)C1C(=O)c2ccccc2C1(C[N+](=O)[O-])c1ccccc1 (centres undefined) | -28% | · | 3% | -9% | -6 | ?
CCn1c(O)c(/C=C2\C=Nc3ccccc32)sc1=Nc1ccc(C)cc1 | ? | 1% | 16% | -8% | -3 | ?
FC(F)(F)COc1nc(OCC(F)(F)F)nc(N2CCN(c3ccccc3)CC2)n1 | ? | 0% | ? | -5% | -54* | -30%
COc1ccccc1NC(=S)N1CCN(c2cccc(C)c2C)CC1 | 2.3µM* | -3% | 0% | -4% | ? | 5.2µM*
CN(CC(=O)Nc1ccc(F)cc1)C(=O)CN1C(=O)NC2(CCCC2)C1=O | ? | 3% | 19% | 11% | 5 | -2%
S=C1N(c2ccccc2)CN(CCN2CCOCC2)CN1c1ccccc1 | -6% | ? | -13% | -8%[9.22 µM] | 16 | 19%
S=C(NCCN1CCOCC1)N1CCN(c2cccc(Cl)c2)CC1 | ? | 7% | 27% | -4% | -92* | -1%
CCC(C)c1ccccc1N1CC(C(=O)N(C)CC(=O)Nc2cccc(F)c2)CC1=O (centres undefined) | -2% | -3% | -19% | ? | -61* | -22%
COc1ccc2c(c1)OCC(Cc1ccc(OC)c(OC)c1)C2=O (centres undefined) | 13µM* | · | · | · | · | ?
CCCCc1nnc(NC(=O)c2ccccc2OCc2c(C)noc2C)s1 | 23µM* | ? | 8% | 0% | -3 | 16µM*
O=C(NCc1ccccc1CN1CCCC1)c1cc2cc(Cl)ccc2o1 | ? | ? | 6% | ? | -24 | 18µM*
CN(Cc1nc2ccccc2c(=O)[nH]1)C(=O)c1cccc(S(=O)(=O)N2CCCC2)c1 | 7% | 4% | 17% | -6% | 9 | -17%
O=C(O)C1CCCCC1C(=O)Nc1nc(-c2ccc(Cl)s2)cs1 (centres undefined) | -5% | ? | 6% | 0% | 4 | -8%
Cc1cc(C)c(S(=O)(=O)NCC2CCC(C(=O)NCCc3ccccc3)CC2)c(C)c1 (centres undefined) | 15µM* | 13% | · | · | · | 15µM*
COC(=O)c1scc(-c2ccc(C)cc2)c1S(=O)(=O)Nc1ccc(NC(C)=O)cc1 | ? | · | · | · | · | 18µM*
SMILES | TDP1 cell noCPT | Chronic BCR inh | MCF10A rereplic | SW480 rerep | IL1B secr inh | TDP1 cell CPT
CC1(C)C2CC[C@]3(C)C(CC=C4[C@@H]5C[C@@](C)(CO)[C@@H](O)C[C@]56C[C@@H](OC6=O)[C@]43C)[C@@]2(C)CC[C@@H]1O (some centres undefined) | 1% | · | -7% | -2% | 1 | 14%
COc1ccc(S(=O)(=O)N(CCCN2CCOCC2)Cc2cccc(OC)c2OC)cc1 | -19% | -15% | 6% | -5%[9.22 µM] | -22 | -24%
CCN1CCOC(=O)C1CC(=O)Nc1ccc(C(C)=O)cc1 (centres undefined) | 10µM* | · | · | · | · | 21µM*
COc1ccc(CC(=O)NNC2=Nc3cccc4cccc2c34)cc1 | -29% | -1% | 21µM* | 16µM* | · | -11%
CN(C)c1ccc(C(CNC(=O)c2ccc(-c3ccccc3)cc2)N2CCOCC2)cc1 (centres undefined) | · | 1% | · | · | · | ·
CC(=O)N(CC(O)CN(C(C)=O)c1c(I)c(C(=O)NC[C@@H](O)CO)c(I)c(C(=O)NC[C@@H](O)CO)c1I)c1c(I)c(C(=O)NC[C@@H](O)CO)c(I)c(C(=O)NC[C@@H](O)CO)c1I | · | · | -1%[20.6 µM] | -5%[20.6 µM] | · | ·
O=C(C1CCC(Cn2c(=O)c3sccc3n(Cc3cccc(F)c3)c2=O)CC1)N1CCCCC1 (centres undefined) | 5.8µM* | · | · | · | · | ?
COCCn1c(SCc2cnc(-c3ccccc3)s2)nnc1-c1ccncc1 | ? | ? | 18%[9.22 µM] | -4% | 9 | 21µM*
CCOC(=O)C1(Cc2cccc(Cl)c2)CCCN(C(=O)c2cc(CC)on2)C1 (centres undefined) | 16µM* | -8% | 16% | -6% | i | ?
O=C(CCCCn1c(=O)c2ccccc2n(CC(=O)Nc2ccc(F)cc2F)c1=O)NCCc1ccccc1 | -23% | · | · | · | · | -12%
O=C(Cn1cc(CNC(=O)C2CCCCC2)nn1)Nc1cc(C(F)(F)F)ccc1Cl | · | 5% | ? | -8% | · | ·
CC1CCC(=C(C#N)c2nc(-c3cc4ccccc4oc3=O)cs2)CC1 (centres undefined) | 21µM* | -4% | 10% | -11% | 5 | ?
NNc1ccc2nnc(C(F)(F)C(F)(F)C(F)(F)F)n2n1 | -12% | -1% | 0% | 2% | 14 | 14%
CCOC(=O)c1ccc(Nc2cc(-c3ccccc3)nc(C)n2)cc1 | ? | · | · | · | · | -29%
CN(CCC1CCOCC1)C(=O)c1cc(COc2c(F)cccc2F)on1 | 1% | 6% | 7% | -2% | 1 | ?
CCC(NC(=O)c1cc(COc2ccc(OC)cc2Cl)on1)c1ccncc1 (centres undefined) | 12µM* | 1% | -11% | ? | -9 | ?
